# High-throughput results deposited in PubChem BioAssay by Sanford-Burnham Center for Chemical Genomics.
# Only some compounds are listed: those with a hit (about 1.1% of all), similar ones and a draw of the others.
# NPR2 activator = human GC-B receptor activators, primary screen, HEK293 GC-B cells, cGMP TR-FRET, EC30 CNP; Atrial natriuretic peptide receptor 2 (Homo sapiens), P20594; 0% at EC30 CNP, 100% saturating CNP; activation, % at 10 µM; 0.11% of 370,000 active;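 active means activation at 10 µM reaching about 35% in either raw or pattern-adjusted values, limit read from the data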
# Target sequence (P20594 whole entry, looked up): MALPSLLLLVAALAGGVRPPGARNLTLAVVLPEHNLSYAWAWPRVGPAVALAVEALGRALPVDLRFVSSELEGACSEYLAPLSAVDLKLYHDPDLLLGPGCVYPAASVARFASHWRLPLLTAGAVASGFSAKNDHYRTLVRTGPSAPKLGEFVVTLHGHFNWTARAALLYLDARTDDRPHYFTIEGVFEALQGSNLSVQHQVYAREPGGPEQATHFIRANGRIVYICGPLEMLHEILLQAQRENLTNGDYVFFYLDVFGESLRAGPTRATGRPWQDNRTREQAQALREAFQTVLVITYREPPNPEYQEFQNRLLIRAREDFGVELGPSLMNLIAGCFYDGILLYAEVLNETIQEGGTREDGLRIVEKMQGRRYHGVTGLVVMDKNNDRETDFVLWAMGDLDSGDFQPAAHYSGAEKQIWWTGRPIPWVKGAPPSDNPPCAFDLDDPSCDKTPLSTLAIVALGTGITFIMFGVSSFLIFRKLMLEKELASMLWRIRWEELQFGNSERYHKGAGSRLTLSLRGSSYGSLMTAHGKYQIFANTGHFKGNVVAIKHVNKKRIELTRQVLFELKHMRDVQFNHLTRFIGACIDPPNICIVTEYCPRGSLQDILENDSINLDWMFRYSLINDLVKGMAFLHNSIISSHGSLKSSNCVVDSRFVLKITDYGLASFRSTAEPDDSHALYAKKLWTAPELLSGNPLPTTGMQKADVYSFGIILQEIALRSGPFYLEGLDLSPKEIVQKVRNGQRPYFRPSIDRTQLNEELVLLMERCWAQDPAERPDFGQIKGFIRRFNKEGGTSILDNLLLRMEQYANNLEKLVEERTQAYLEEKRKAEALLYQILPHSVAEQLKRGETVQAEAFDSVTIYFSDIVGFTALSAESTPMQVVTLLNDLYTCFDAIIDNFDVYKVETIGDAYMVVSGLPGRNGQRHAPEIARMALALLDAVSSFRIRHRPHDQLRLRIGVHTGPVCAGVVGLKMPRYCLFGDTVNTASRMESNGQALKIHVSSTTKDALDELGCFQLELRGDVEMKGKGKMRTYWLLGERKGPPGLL
# FAS-TE inh = FAS thioesterase domain inhibitors, primary screen, biochemical, fluorescence intensity, uHTS | inhibition, % at 15 µM | 0.67% of 360,000 active | AID 602261, 2012 | recombinant FAS-TE, OMFH fluorogenic substrate, fluorescence endpoint | Fatty acid synthase (Homo sapiens), P49327;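 active means compounds whose normalised, plate-corrected inhibition of enzyme fluorescence in the single-dose primary screen is 50% or more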;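 further: 0% = DMSO with enzyme and 100% = substrate without enzyme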
# GC-A act = GC-A stimulated cGMP production enhancers – HEK293 GC-A cells, cGMP TR-FRET, EC30 ANP, primary screen | 0% at EC30 ANP, 100% saturating ANP | Atrial natriuretic peptide receptor 1 (Homo sapiens), P16066 | AID 1671463, 2021 | activation, % at 10 µM | 0.14% of 370,000 active; in the data active means activation above about 40%
# aDG glyco up = activators of alpha-DG glycosylation, primary screen, uHTS, Pro5-aDG cells, AlphaScreen. alpha-DG glycosylation AlphaScreen (IIH6); 0% Pro5, 100% B10-LARGE cell signal. AID 624168, 2012. activation, % at 10 µM. 0.22% of 360,000 active;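 active means activation of at least 8% versus controls, or a plate z-score of at least 8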;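 further: Pro5 are CHO cells carrying HIG-tagged alpha-DG that lacks glycosylation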
# FAS-TE inh conf = FAS thioesterase domain inhibitors, confirmation, biochemical, fluorescence intensity, single concentration | shares compounds with FAS-TE inh | recombinant FAS-TE, OMFH fluorogenic substrate | 45% of 2,300 active | inhibition, % at 15 µM;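 active means compounds inhibiting the enzyme by at least 50% at 15 µM in any one of the replicates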;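 further: 0% = enzyme with DMSO only and 100% = wells lacking enzyme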
# An asterisk follows results filed as active; x = no result given.
SMILES,NPR2 activator,FAS-TE inh,GC-A act,aDG glyco up,FAS-TE inh conf
CC(=O)N1N=C(c2ccc(Br)cc2)CC1c1cccc([N+](=O)[O-])c1 (stereo not drawn),0.5,62.4*,-5.3,0.0,48.8*
COc1cccc(-c2cc(C(=O)Nc3ccc([N+](=O)[O-])cn3)c3ccccc3n2)c1,0.6,51.5*,1.5,-0.7,8.4
C[C@]12C(=O)N(c3ccc(C(F)(F)F)cc3)C(=O)N1[C@H]1c3ccccc3OC[C@@H]1[C@H]2c1ccccc1,8.1,81.8*,1.3,-0.2,21.2
COC(=O)[C@@]12CCCCC3=C1N(CCC3)C(=O)[C@H]2CC(=O)N1CCCCC1,1.4,x,1.9,x,x
CC(NC(=O)C12CC3CC(CC(C3)C1)C2)C(=O)N/N=C/C1=C(N2CCOCC2)C(=C\c2cccc([N+](=O)[O-])c2)/CC1 (stereo not drawn),0.5,89.0*,0.2,0.6,12.1
CC(OC(=O)c1cccc(S(=O)(=O)N2CCN(C)CC2)c1)C(=O)Nc1ccc(C(N)=O)cc1 (stereo not drawn),0.3,-6.1,-1.1,-0.1,x
Cc1ccc(OCCNC(=O)CNC(=O)c2ccc(Cl)c([N+](=O)[O-])c2)cc1,0.9,62.2*,-0.3,0.0,53.6*
CCOC(=O)[C@H]1[C@H]2COc3ccc(Cl)cc3[C@@H]2N2C(=O)c3ccc(Cl)cc3NC(=O)[C@@]12C,-3.7,58.9*,-2.3,0.1,43.3
COc1ccccc1N(C(=O)c1cncc(Br)c1)c1nc(-c2ccc(C)cc2)cs1,5.2,55.8*,-4.8,-0.1,8.9
O=C(c1cc(F)cc(F)c1)N1CCCC(c2nc(-c3cccs3)no2)C1 (stereo not drawn),-4.8,x,0.1,x,x
COc1cc(C(=O)NC(=S)Nc2ccc([N+](=O)[O-])cc2C)cc(OC)c1OC,-0.7,8.0,-2.9,-0.1,x
C[C@@]12C(=O)N(c3ccc(Br)cc3)C(=O)N1[C@@H]1c3ccccc3OC[C@@H]1[C@H]2c1ccccc1,-5.2,60.8*,0.7,0.4,24.3
Cc1[nH]nc2c1C(c1ccccc1)N(c1ccccc1)C2=O (stereo not drawn),0.2,x,-5.8,x,x
COC(=O)c1ccccc1NC(=S)N(Cc1ccc2c(c1)OCO2)Cc1cc2cc(OC)ccc2[nH]c1=O,-11.8,67.8*,-7.3,2.0,30.6
S=C(c1ccc(-c2ccc(Br)cc2)o1)N1CCCCC1,-0.6,13.5,3.5,-0.3,x
CC(CCc1ccccc1)NC(=O)c1ccc(C(=O)NC(C)CCc2ccccc2)cc1 (stereo not drawn),-9.1,-9.5,-6.5,-0.1,x
CC(C)c1ccc(NC(=O)C2Cc3c(-c4cccc(F)c4)ccnc3O2)cc1 (stereo not drawn),-1.9,50.0*,0.4,-0.1,42.3
C=CCOc1c(OC)cc(/C=N/Nc2cccc(C(=O)O)c2)c(Br)c1Br,0.0,70.0*,-6.0,-0.1,83.8*
O=C(NCCc1cccc(F)c1)c1cc2ccccn2n1,-6.7,x,6.7,x,x
CCCC(C)C(=O)Nc1cc([N+](=O)[O-])ccc1F (stereo not drawn),3.2,31.4,-3.5,1.0,x
O=C(C/C=N\OCc1ccc([N+](=O)[O-])cc1)Nc1ccc(Br)cc1,-1.6,54.8*,-3.8,0.6,57.0*
CN1Cc2nnn(Cc3ccccc3)c2-c2cc(N3CCCCC3)ccc2S1(=O)=O,-12.6,x,-12.3,x,x
C[C@]12C(=O)N(c3ccc(F)cc3)C(=O)N1[C@H]1c3ccccc3OC[C@@H]1[C@H]2c1ccccc1,-3.9,89.3*,-3.2,0.4,29.6
N#CC1(NC(=O)COC(=O)c2cc([N+](=O)[O-])ccc2N2CCCC2)CCCCC1,-2.4,65.9*,-1.4,-0.2,75.1*
Cc1cccc(C(=O)OCC(=O)c2ccc3c(c2)NC(=O)CO3)c1,2.9,-2.3,1.6,0.5,x
SMILES,NPR2 activator,FAS-TE inh,GC-A act,aDG glyco up,FAS-TE inh conf
COc1ccc(CNC(=O)[C@@H](Cc2ccccc2)NC(=O)[C@H]2O[C@@H](n3cnc4c(=O)[nH]c(N)nc43)[C@H](O)[C@@H]2O)cc1,-3.1,x,1.5,x,x
COc1ccc(-c2cc(=O)oc3cc(OCC(=O)N4CCOCC4)ccc23)cc1,2.1,-4.9,6.7,0.2,x
CC(=O)NC(=S)Nc1sc2c(c1C#N)CCCCC2,-2.5,57.4*,3.6,-0.2,59.5*
CCOC(=O)c1sc(NC(=O)c2ccc(S(=O)(=O)N3CCCCC3)cc2)nc1-c1ccccc1,2.1,65.2*,-0.1,0.0,11.8
COC(=O)N1C[C@@H]2Oc3nccnc3O[C@@H]2C[C@@H]1c1ccccc1Br,5.0,x,3.8,x,x
COC(=O)[C@]12C[C@H](CC(=O)N3CCSCC3)C(=O)N(Cc3ccc(Cl)cc3Cl)C1=C[C@H](COCc1ccccc1)O[C@@H]2C,-5.1,x,-4.4,x,x
COc1ccc(-c2csc(N3C(=O)C4C5c6ccccc6C(c6ccccc65)[C@@H]4C3=O)n2)cc1 (stereo partly drawn),0.8,58.8*,2.3,-0.1,12.5
Cc1ccc(CNC(=O)c2ccc(N3CCC4(CC3)CC(c3cccc(Br)c3)=NO4)c(NC(=O)c3ccco3)c2)cc1,-4.3,31.3,4.2,0.5,x
O=C(NCc1ccccc1)[C@@H]1CCCN1C(=O)[C@H]1CCCN1C(=O)c1ccc(Cl)cc1,-2.3,x,-7.0,x,x
C[C@@H]1[C@@H](O)C[C@@]2(C[C@H](O)c3cc(Cl)cc(Cl)c3O2)O[C@H]1c1ccccc1Cl,-10.2,x,-8.6,x,x
O=C(CCCn1c(SCc2cccc([N+](=O)[O-])c2)nc2ccccc2c1=O)NCC1CCCO1 (stereo not drawn),3.6,86.2*,-11.6,0.6,29.5
CCOC(=O)c1sc(NC(=O)CSc2nc3cccnc3n2C)nc1C,-4.6,2.1,-3.5,0.4,x
COc1ccc(S(=O)(=O)N2CCOCC2)cc1NC(=O)c1cccc2c(=O)c(C)c(-c3ccccc3)oc12,12.8,93.3*,5.0,-0.9,27.0
COCCOc1ccc(C(F)(F)F)cc1NC(=O)Cc1ccc(S(=O)(=O)N2CCOCC2)s1,-9.5,65.4*,-1.7,-0.1,68.8*
CN1C(=S)SC(N2OC3C(=O)N(c4ccccc4)C(=O)C3C2c2ccc(Cl)cc2)C1(C)C (stereo not drawn),-14.1,69.2*,-21.0,-0.4,35.0
